This is a sample that favours compounds with a hit; in the whole collection about 12% have one here.
RORg inh = inhibitors of mouse ROR gamma transcriptional activity. Drosophila S2 Gal4-RORgamma UAS-luciferase reporter, 20 h. Potency, µM (highest dose often 53.6 µM), without a hit: at the highest dose activity change, negative = inhibition, hits mostly inhibitors. 310,000 tested, 5.4% active. AID 2551; note: nearly all actives have a fitted effect of over 60% in size
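A Gal4/UAS one-hybrid system in insect cells: metallothionein-promoter Gal4–ROR gamma fusion plus Photinus luciferase reporter. Copper sulfate 700 uM final, 20 hr ambient incubation, luminescent detection after 10 min with reagent.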
VP16 counter = Gal4-VP16 reporter inhibition counter-screen; Drosophila S2 Gal4-VP16 UAS-luciferase, luminescence, 20 h; Potency, µM (series often up to 53.6 µM), for the others: top-dose activity, negative = inhibition, actives largely listed as inhibitors; 310,000 tested, 3.5% active; AID 2546;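 note: Gal4-VP16 expression switched on by copper sulfate through the metallothionein promoter; nearly all actives have a fitted effect of over 50% in size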
Sfp PPTase inh = Sfp phosphopantetheinyl transferase inhibition; Potency, µM, without a hit: largest response in the series, negative = inhibition, hits mostly inhibitors; 310,000 tested, 3.5% active; Biochemical Sfp PPTase activity, qHTS; AID 1490;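 note: the enzyme is Sfp with the accession as filed and its product quenches rhodamine fluorescence; 0% = enzyme reaction without inhibitor and -100% = no enzyme wells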
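Buffer: 50 mM Hepes-Na pH 7.6, 10 mM MgCl2, 0.01% Nonidet P-40, 0.01% BSA. Enzyme 15 nM, pre-exposed to compound 15 min; substrates then added and fluorescence change tracked over 30 min.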
PLK1 PBD block = inhibitors of human PLK1 polo-box domain binding. Potency, µM, inactives show max response, negative = inhibition, hits mostly inhibitors. P53350. 360,000 tested, 2.8% active. Plk1 PBD binding of FITC phosphopeptide, fluorescence polarization. AID 720504; note: series mostly up to about 57 µM; nearly all actives have a fitted effect of over 65% in size
ALDH1A1 block = ALDH1A1 (human) enzyme inhibition | P00352 | 220,000 tested, 7.3% active | Purified ALDH1A1, NADH fluorescence, propionaldehyde substrate | Potency, µM (highest dose often 75.3 µM), for the others: at the top dose activity, negative = inhibition, actives largely listed as inhibitors; active = well fitted inhibition curve with a large enough effect, not every such curve was filed as active; inconclusive = small, poorly fitted or top-dose-only effect, or another doubt; inactive = no such curve, though single readings can be large or run the other way;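 note: plate controls were no enzyme wells and a reference inhibitor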
Target sequence (P00352 whole entry, looked up): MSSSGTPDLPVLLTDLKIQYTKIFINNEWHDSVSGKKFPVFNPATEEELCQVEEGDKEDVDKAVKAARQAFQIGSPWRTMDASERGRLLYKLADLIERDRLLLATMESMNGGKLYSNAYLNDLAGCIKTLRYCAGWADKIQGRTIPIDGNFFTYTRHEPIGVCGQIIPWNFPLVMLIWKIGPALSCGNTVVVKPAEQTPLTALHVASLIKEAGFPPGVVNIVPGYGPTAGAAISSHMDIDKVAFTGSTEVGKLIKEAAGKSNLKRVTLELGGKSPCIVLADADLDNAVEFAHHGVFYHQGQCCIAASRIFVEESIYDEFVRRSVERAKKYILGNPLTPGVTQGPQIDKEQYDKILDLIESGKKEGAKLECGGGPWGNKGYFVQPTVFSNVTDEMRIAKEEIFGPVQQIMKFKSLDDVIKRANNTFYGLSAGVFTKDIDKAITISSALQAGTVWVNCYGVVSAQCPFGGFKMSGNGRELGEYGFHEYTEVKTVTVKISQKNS
* hit, by the source's call; u = inconclusive; x = no result shown; [ ] = another dose, or the depositor's remark. Unless noted, calls come from the whole dose curve; as a rule, active = well fitted curve in the direction sought with a large enough effect; inconclusive = small, poorly fitted or top-dose-only effect, or another doubt; inactive = no such curve, though single readings can be large; an effect the other way counts as inactive or inconclusive. Unless noted, % is set by controls: 0 for no effect and ±100 for the full control effect; potency is the fitted concentration of half-maximal effect.

SMILES | RORg inh | VP16 counter | Sfp PPTase inh | PLK1 PBD block | ALDH1A1 block
COc1ccccc1CNc1nc(Nc2ccc(C)cc2C)c2sccc2n1 | x | x | x | -6% | x
Cn1c(CO)cnc1SCC(=O)c1ccc(Cl)cc1 | -2% | 7% | -2% | -7% | 22µM*
CCCCCCCCN[C@@H](C)[C@H](O)c1ccc(SC(C)C)cc1 | u | -6%[17 µM] | u | x | -9%[20.9 µM]
CN(C)N1C(N)=C(C#N)C(c2ccsc2)C2=C1CCCC2=O (configuration not stated) | -9% | 3% | 1% | 0% | -3%
CCCC[n+]1ccn(-c2nc3ccccc3nc2[N-]S(=O)(=O)c2cccs2)c1 | -9% | 2% | 35µM* | -4% | x
Cc1cc(/C=C2\SC(=O)N(CC(=O)Nc3ccccc3F)C2=O)c(C)n1C | 16% | -6%[10 µM] | -2% | 4% | u
CC(=O)Nc1ccc(NC(=O)c2ccccc2S(=O)(=O)c2ccc([N+](=O)[O-])cc2)cc1 | 12% | -8% | 1% | 15µM* | 2%
CCOc1c(OC(C)=O)ccc(/C=C2\N=C(SCC)SC2=O)c1[N+](=O)[O-] | -1% | -3% | -68% | 30µM* | u
O=C(Nc1ccc([N+](=O)[O-])cc1)C1COc2ccccc2O1 (configuration not stated) | 9% | 28% | 1% | -21% | x
COc1ccccc1C(=O)Nc1nc2ccc(S(C)(=O)=O)cc2s1 | 39% | 0% | u | -5% | u
C=CCN1c2ccccc2[C@]23C[C@@H](C(=O)OC)N(S(=O)(=O)c4ccc5c(c4)OCCN5C)C2=NC(C(=O)OC)=C(C(=O)OC)[C@H]13 | x | x | 9% | x | 6%[13.5 µM]
CCOc1ccc(C(=S)N2CCCC2)c(OCC)c1 | u | u | 50µM* | 12µM* | x
CC12CC3CC(C)(C1)CC(C(=O)Nc1nncs1)(C3)C2 | u | 18µM* | 10% | -2% | x
CC(/C=C/c1ccco1)=N/NC(=O)c1ccc(C)nc1 | u | -7% | -7% | -1% | x
CCn1c(=O)cc(OCC(=O)Nc2cc(C)ccn2)c2ccccc21 | u | 19% | -9% | -2% | u
CCNC(=S)NNC(=O)c1csc(C)c1 | 13µM* | u | 4% | -7% | -10%
COc1ccc(Cl)cc1NCC(=O)Nc1ccc(OC)c(S(=O)(=O)N2CCCCC2)c1 | x | x | x | 0% | x
COCCN=C1Sc2nc3c(C)cccc3cc2CN1Cc1ccco1 | u | u | 20µM* | u | 3.5µM*
CCOC(=O)c1c(-c2ccc(C)c(C)c2)csc1NC(=O)C1CC=CCC1C(=O)O (configuration not stated) | -17% | -10% | -6% | u | -4%
Cc1nc2c(=O)n(C)c(=O)n(C)c2nc1Cl | u | 7.1µM* | -15% | 24µM* | u
Cn1c(=O)c2c(nc(CN3CCC(C(N)=O)CC3)n2Cc2ccccc2Cl)n(C)c1=O | 0% | -1% | 18% | 1% | 13µM*
O=c1cc(CSc2ccccc2)[nH]c(=S)[nH]1 | u | 0% | -29% | -16% | 28µM*
O=C(Nc1cccc(F)c1)N1CC2(CCN(C(=O)c3cc(C(F)(F)F)cc(C(F)(F)F)c3)CC2)C1 | -11% | -3% | 14% | x | 3%
COc1ccc2c(c1)nc(N)n2Cc1ccccc1 | u | u | -22% | -11% | u
O=C(O)C1=C(CSc2nnnn2CS(=O)(=O)O)CS[C@@H]2[C@H](NC(=O)[C@H](O)c3ccccc3)C(=O)N12 | -12% | -6% | 79µM* | x | x
SMILES | RORg inh | VP16 counter | Sfp PPTase inh | PLK1 PBD block | ALDH1A1 block
Cc1ccc(C(=O)N2CCC(C(=O)NCc3ccco3)CC2)cc1 | -1% | 5% | 12% | -19% | x
CC(=O)c1ccc(Nc2nc(C(N)CC(C)C)cs2)cc1 (configuration not stated) | x | x | x | 1% | x
O=C(Nc1nc2ccccc2n1Cc1ccc(Cl)cc1)c1ccco1 | 0.71µM* | 2µM* | -1% | -12% | -8%
CCN(CC(=O)Nc1c(F)cccc1F)C(=O)CCCSc1nc2ccccc2[nH]1 | x | x | x | 1% | x
N#Cc1cccc(CS(=O)(=O)c2nc3ccccc3s2)c1 | -35% | -4% | -10% | x | 14µM*
CCOC(=O)c1c(C)[nH]c(C(=O)CN2CC(C)OC(C)C2)c1C (configuration not stated) | -29% | 3% | -3% | -4% | 7.9µM*
O[C@@H](C1=C/C(=C\c2ccncc2)c2ccccc21)c1ccncc1 | x | x | x | x | -1%[13.5 µM]
C[C@@H]1OC(Oc2ccccc2-c2cc(=O)c3c(O)cc(O)c([C@@H]4O[C@H](CO)[C@@H](O)[C@H](O)[C@H]4O)c3o2)[C@H](O)[C@H](O)[C@H]1O (some centres not stated) | -17% | -4% | 16% | x | x
O=C(NC(NNc1ccc([N+](=O)[O-])cc1)(C(F)(F)F)C(F)(F)F)c1ccc(F)cc1 | u | u | -6% | -26% | u
CN(C)c1ccc(C(=O)N/N=C/c2cc(Br)cc(Br)c2O)cc1 | 2.8µM* | 5.6µM* | u | -2% | x
O=C(Nc1nccs1)c1ccc(S(=O)(=O)NCC2CCCCC2)cc1 | 11µM* | -3% | 14% | -6% | 11%
Cc1ccc2c(c1)CCCN2C(=O)c1cc2ccccc2oc1=O | 17% | 2% | -13% | -13% | 14µM*
CCCCCCC(=O)N=Nc1c(O)[nH]c2ccc([N+](=O)[O-])cc12 | -8% | -8% | -2% | -4% | -1%
CCOc1ccc(-c2nnc(N(CC)C(=O)C3CCC3)s2)cc1 | -1% | -7% | 40µM* | u | u
C[C@H]1CC2[C@@H]3CCC4=CC(=O)C=C[C@]4(C)[C@@]3(F)[C@@H](O)C[C@]2(C)[C@@]1(O)C(=O)CO (some centres not stated) | x | x | x | x | -2%
Cc1ccc(C(=O)/C=C/c2ccccc2[N+](=O)[O-])cc1 | -100% | 4%[10 µM] | -16% | 27µM* | u
COc1c(Br)cc(Br)cc1/C=N/NC(=O)c1ccncc1 | 14µM* | -3% | 3% | -5% | 5%
Clc1ccc(CCNc2ncnc3c2nnn3Cc2ccccc2)cc1 | -25% | u | 11% | -1% | x
Cc1ccc(-c2sc(C(=O)NN)c(C)c2C#N)cc1 | 4.5µM* | 7.1µM* | 15% | 4% | x
Fc1ccc(-c2nc3nc4ccccc4nc3n2Cc2ccco2)cc1 | u | 2% | 18µM* | -6% | u
Cc1ccc(C(=O)NCC(=O)OCc2nc3ccsc3c(=O)[nH]2)cc1C | x | x | x | -3% | x
COc1cc(C2Nc3cccc4cccc(c34)N2)ccc1O | u | -20% | 45µM* | -18% | x
Cc1ccccc1NS(=O)(=O)c1cc(S(C)(=O)=O)ccc1Cl | 32% | 4% | 12% | -2% | 20µM*
O=C(c1cc[n+]([O-])cc1)N1CCCC(N2CCN(c3cccc(C(F)(F)F)c3)CC2)C1 (configuration not stated) | 1.3µM* | -65% | 11% | -9% | x

Source: PubChem BioAssay (National Center for Advancing Translational Sciences (NCATS))
